Compound activity (PubChem)
Shown are actives, neighbours in structure and some others; about 1.4% of the full set was active somewhere.
Sa RN4220 lethal: S. aureus RN4220 growth inhibition; 330,000 compounds, 0.33% hits; AID 1259311; inhibition, % (test concentration not listed); OD600, 16 h; in the data active means inhibition above about 85%
PrPC TRFRET: reduces human prion protein on the cell surface | AID 720596 | 370,000 compounds, 0.43% hits | inhibition, % at 13.8 µM | cell surface PrPC, TR-FRET read-out | P04156; in the data active means inhibition above about 24%
DUSP3 inh: blocks human VHR1 dual specificity phosphatase; P51452; recombinant VHR phosphatase, pNPP absorbance; inhibition, % at 13.3 µM; 290,000 compounds, 0.52% hits; AID 1654; in the data active means inhibition above about 50%
3CLpro inhibitor: SARS-CoV 3CLpro protease inhibition; inhibition, % at 6 µM; recombinant SARS-CoV 3CLpro, quenched FRET peptide cleavage; 290,000 compounds, 0.14% hits; in the data active means inhibition above about 12%
ugtP null kill: growth inhibition of S. aureus ugtP deletion strain; S. aureus RN4220 ugtP deletion, OD600 growth, 16 h; growth inhibition, % (test concentration not listed); 330,000 compounds, 0.54% hits; in the data active means growth inhibition above about 68%
BJeLR viability: BJeLR cell viability loss | BJeLR (HRASV12) viability, CellTiter-Glo ATP luminescence, 48 h | inhibition, % (concentration not given with the values) | 300,000 compounds, 0.17% hits; in the data active means inhibition above about 50%
PrPC TRFRET cf: confirmation of inhibitors of cell surface human prion protein | cell surface PrPC level, TR-FRET | inhibition, % at 13.8 µM | 1,500 compounds, 65% hits | shares compounds with PrPC TRFRET; in the data active means inhibition above about 25%
LD9 tox: LD9 cell cytotoxicity, PrPc inhibitor counter-screen; 1,500 compounds, 29% hits; LD9 cells cytotoxicity, luminescence viability; shares compounds with PrPC TRFRET; inhibition, % at 13.8 µM; in the data active means inhibition above about 9.5%
Hits are given with their value; 0 = inactive; - = no result shown.

SMILES	Sa RN4220 lethal	PrPC TRFRET	DUSP3 inh	3CLpro inhibitor	ugtP null kill	BJeLR viability	PrPC TRFRET cf	LD9 tox
O=C(CN(C(=O)CCC(=O)Nc1nccs1)c1ccccc1F)NCc1ccccc1	0	0	0	0	0	0	-	-
c1ccc(CCC2CCC(CCc3ccccc3)N2)cc1 (centres undefined)	0	-	-	-	0	-	-	-
CCOC(=O)C(=O)Cc1nc(OCc2ccccc2)cc(OCc2ccccc2)n1	0	0	-	-	0	-	-	-
CN(C)S(=O)(=O)c1ccc(NC(=O)c2cc(-c3cccs3)nc3ccccc23)cc1	0	0	0	0	0	0	-	-
Cc1ccc(-n2ncc(Br)c(Br)c2=O)cc1	0	-	0	0	0	0	-	-
CCOC(=O)C1C2COc3ccc(Br)cc3C2N2C(=O)N(c3ccc(C(F)(F)F)cc3)C(=O)[C@]12C (some centres undefined)	0	-	-	-	0	-	-	-
Fc1ccc(-n2nnnc2-c2cnc(-c3cccs3)nc2C(F)(F)F)cc1	0	52.7	0	0	0	0	48.2	39.7
Cc1ccc(S(=O)(=O)N2CCCCC2)cc1NC(=O)CSc1ncnc2ccccc12	0	63	0	0	0	0	71	0
C#CCNC(=O)C1=CC(C2CCCCC2)CC(OCCCCO)O1 (centres undefined)	0	-	-	-	0	-	-	-
Cc1ccc(-c2nc3ccc(Br)cn3c2Cc2cccc(Cl)c2)cc1	-	0	-	-	-	-	-	-
O=C(Nc1ccc(S(=O)(=O)C(F)F)cc1)c1cccc(S(=O)(=O)N2CCOCC2)c1	0	29	0	0	0	0	0	16
CCOC(=O)c1sc(NC(=S)NC(=O)CC(C)C)cc1C	0	37	0	0	0	0	40	0
CC(=O)OC1CC2OC3C=C(C)CCC3(C)C1(C)C21CO1 (centres undefined)	-	90	-	-	-	-	101	32
CCCCCC(=O)Nc1cccc(C2=NOC3(C2)CC(C(N)=O)N(C(=O)c2ccccc2C(=O)c2ccccc2)C3)c1 (centres undefined)	0	-	-	-	0	-	-	-
Cc1ccc(C(=O)Nc2ccc3cn[nH]c3c2)cc1S(=O)(=O)N1CCCCC1	0	26	0	0	0	0	0	0
Cc1csc(NC(=O)CSc2sc3c(O)cc(=O)[nH]c3c2C#N)n1	0	26	0	0	0	0	0	0
O=C(O)Cn1cc(/C=C2\C(=O)NC(=O)N(c3ccc(Cl)cc3)C2=O)c2ccccc21	0	0	0	0	0	0	-	-
OC(CN1C2=NCCN2c2ccccc21)c1ccc2c(c1)OCO2 (centres undefined)	0	53	0	0	0	0	0	0
Cc1cc(NC(=O)c2sc(Nc3ccc(F)cc3)nc2N)no1	-	26	0	0	-	0	26	13
CCOC(=O)CC1c2cc(F)ccc2S(=O)(=O)N1C(C)(C)C (centres undefined)	0	-	-	-	0	-	-	-
COCCCN1C(=O)C(=O)/C(=C(/O)c2ccc(OCC(C)C)cc2C)C1c1cccnc1 (centres undefined)	0	26	0	0	0	0	36	0
O=C(O)CSc1ncnc2scc(-c3ccccc3)c12	0	48	0	0	0	0	72	0
Clc1ccc(-c2nc3ccc(Br)cn3c2Cc2cccc(Cl)c2)cc1	-	30	-	-	-	-	53	0
NC(c1csc(Nc2ccc(C(=O)c3ccccc3)cc2)n1)C1CCCCC1 (centres undefined)	-	38	-	-	-	-	41	0
COc1ccc(C(=O)NNC(=O)C(Cc2ccc(O)cc2)NC(=O)c2ccccc2NC(=O)c2ccc(OC)cc2)cc1 (centres undefined)	0	119	0	0	0	0	0	0
SMILES	Sa RN4220 lethal	PrPC TRFRET	DUSP3 inh	3CLpro inhibitor	ugtP null kill	BJeLR viability	PrPC TRFRET cf	LD9 tox
O=C(COc1ccc(Br)cc1)NC(=S)Nc1ccccc1N1CCOCC1	0	0	0	0	0	0	-	-
CCCN1C(=O)C(=Cc2ccc(C)s2)SC1=Nc1ccc(OC)cc1	0	-	-	-	0	-	-	-
Cc1cccc(NC(=O)c2nc[nH]c2C(=O)NC(C)C(=O)OC(C)(C)C)c1 (centres undefined)	0	-	-	-	0	-	-	-
CCOC(=O)C=C1CN(Cc2cc(OC)c(OC)c(OC)c2)S(=O)(=O)c2ccccc21	0	-	-	-	0	-	-	-
NC(=O)c1cc(NC(=O)c2cc(Br)c(Br)s2)cc(C(N)=O)c1	0	46	0	0	0	0	47	0
CCN(CC)C(=O)CSc1nc(N)c(C#N)c(-c2cccs2)c1C#N	0	63	0	0	0	0	0	0
Cc1cc([N+](=O)[O-])nn1Cc1ccc(C(=O)N/N=C/c2ccc(O)cc2O)cc1	-	31.9	0	0	-	0	29.5	21.4
